# Source: PubChem BioAssay
# “And” between values parts separate entries of the source, which are not always exact repeats. Equal values may be shown once. The source made the active and inactive calls.
# What was measured:
# [1] = E. coli DRC41 culture turbidity changes, primary screen, E. coli filamentation inducer project, strain DRC41, OD650, 48 h (AID 1152);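 also: E. coli MC1000 strain DRC41 lacking acrAB efflux pump and sulA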; details: E. coli DRC41 (acrAB sulA), higher = more signal, called active from +8 up or from −8 down
# [2] = small-molecule binders of probe aLefty1, primary screen, biochemical, small-molecule microarray, 635/667 nm fluorescence (AID 1153); details: higher = more signal;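 also: score merges spot fluorescence with signal-to-noise ratio from the scanned slide images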
# [3] = PSAC antagonists in infected red cells, primary screen, cell-based, P. falciparum Indochina, OD700, 1 h (AID 1154); details: P. falciparum Indochina infected RBC osmotic lysis, higher = more signal, called active from +8 up or from −8 down
# [4] = PSAC antagonists in infected red cells, primary screen, cell-based, P. falciparum Indochina, OD700, 2 h (AID 1155);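 also: lysis reports solute entry through the parasite surface anion channel PSAC; channel blockers reduce lysis of infected cells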; details: P. falciparum Indochina infected erythrocytes, osmotic lysis OD700; higher = more signal, called active from +8 up or from −8 down
# [5] = osmotic lysis modulators in infected erythrocytes, primary screen, PSAC antagonist project, cell-based, P. falciparum Indochina, OD700, 3 h (AID 1156); details: higher = more signal, called active from +8 up or from −8 down
# [6] = PSAC antagonists in infected red cells, primary screen, cell-based, P. falciparum Indochina, OD700, 18 h (AID 1157); details: P. falciparum Indochina infected erythrocytes, osmotic lysis OD700, 18 h; higher = more signal, called active from +8 up or from −8 down
# [7] = modulators of S6 phosphorylation in cells, primary screen, cell-based, A549, cytoblot, luminescence, serum-stimulated (AID 1158); details: A549 phospho-S6 cytoblot, 5 h, higher = more signal;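 also: serum-stimulated A549 lung adenocarcinoma cells; signal is phosphorylated S6 detected by cytoblot immunostaining with HRP secondary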
# [8] = biological target: NADPH oxidase 2 (Homo sapiens) (UniProt P04839); test: NOX2-dependent H2O2 signal modulators, primary screen, NOX inhibitor project, cell-based, HEK293-NOX2, PMA-stimulated, Amplex Red fluorescence (AID 1159); details: 45 min, higher = more signal, called active from +8 up or from −8 down; also: test concentration not given here
# [9] = biological target: NADPH oxidase 4 (Homo sapiens) (UniProt Q9NPH5); test: NOX4-dependent H2O2 signal modulators, primary screen, NOX inhibitor project, cell-based, HEK293-NOX4, tetracycline-induced, Amplex Red fluorescence (AID 1160); details: 45 min, higher = more signal, called active from +8 up or from −8 down
# [10] = biological target: NADPH oxidase 5 (Homo sapiens) (UniProt Q96PH1); test: NOX5-dependent H2O2 signal modulators, primary screen, NOX inhibitor project, cell-based, HEK293-NOX5, Amplex Red fluorescence (AID 1161); details: HEK293-NOX5, ionomycin, 45 min, higher = more signal
# [11] = A549 cell viability effects, profiling panel, calcein-AM fluorescence, 48 h, basal (AID 1162); details: higher = more signal; also: test concentration not given here
# [12] = adipocyte viability effects, profiling panel, cell-based, 3T3-L1 adipocytes, calcein-AM fluorescence, 48 h, basal (AID 1163); details: 3T3-L1 adipocytes viability, higher = more signal; also: test concentration not given here
# [13] = HepG2 cell viability effects, profiling panel, calcein-AM fluorescence, 48 h, basal (AID 1164); details: higher = more signal; also: test concentration not given here
# [14] = MM1S cell viability effects, profiling panel, calcein-AM fluorescence, 48 h, basal (AID 1165); details: higher = more signal;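 also: viability of MM1S multiple myeloma cells under basal unstimulated conditions; test concentration not given here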
# [15] = basal RPMI8226 viability, no added stimulus, profiling panel, cell-based, calcein-AM fluorescence, 48 h, PK04 Diversity Set (AID 1166); details: RPMI8226 myeloma viability, higher = more signal;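 also: cells grown under basal conditions without added stimulus; test concentration not given here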
# [16] = basal HepG2 mitochondrial membrane potential changes, profiling panel, cell-based, JC-1 fluorescence, 24 h, 100 nL compound (AID 1167); details: higher = more signal; also: test concentration not given here
# [17] = basal 3T3-L1 adipocyte mitochondrial potential changes, profiling panel, cell-based, JC-1 fluorescence, 3T3-L1 adipocytes, 24 h, 100 nL compound (AID 1168); details: JC-1 mitochondrial fluorescence, higher = more signal, called active from +8 up or from −8 down; also: test concentration not given here
# [18] = basal RPMI8226 mitochondrial membrane potential changes, profiling panel, cell-based, JC-1 fluorescence, 24 h, 100 nL compound (AID 1169); details: RPMI8226 myeloma, JC-1 mitochondrial potential fluorescence, higher = more signal; also: test concentration not given here
# [19] = basal MM1S mitochondrial membrane potential changes, profiling panel, cell-based, JC-1 fluorescence, 24 h, 100 nL compound (AID 1170); details: higher = more signal; also: test concentration not given here
# [20] = A549 lung cancer cell viability effects, profiling panel, resazurin fluorescence, 24 h, PK04 Diversity Set (AID 1171); details: higher = more signal, called active from +8 up or from −8 down; also: test concentration not given here
# Chain of NADPH oxidase 5 (Homo sapiens) (Q96PH1 whole entry, looked up): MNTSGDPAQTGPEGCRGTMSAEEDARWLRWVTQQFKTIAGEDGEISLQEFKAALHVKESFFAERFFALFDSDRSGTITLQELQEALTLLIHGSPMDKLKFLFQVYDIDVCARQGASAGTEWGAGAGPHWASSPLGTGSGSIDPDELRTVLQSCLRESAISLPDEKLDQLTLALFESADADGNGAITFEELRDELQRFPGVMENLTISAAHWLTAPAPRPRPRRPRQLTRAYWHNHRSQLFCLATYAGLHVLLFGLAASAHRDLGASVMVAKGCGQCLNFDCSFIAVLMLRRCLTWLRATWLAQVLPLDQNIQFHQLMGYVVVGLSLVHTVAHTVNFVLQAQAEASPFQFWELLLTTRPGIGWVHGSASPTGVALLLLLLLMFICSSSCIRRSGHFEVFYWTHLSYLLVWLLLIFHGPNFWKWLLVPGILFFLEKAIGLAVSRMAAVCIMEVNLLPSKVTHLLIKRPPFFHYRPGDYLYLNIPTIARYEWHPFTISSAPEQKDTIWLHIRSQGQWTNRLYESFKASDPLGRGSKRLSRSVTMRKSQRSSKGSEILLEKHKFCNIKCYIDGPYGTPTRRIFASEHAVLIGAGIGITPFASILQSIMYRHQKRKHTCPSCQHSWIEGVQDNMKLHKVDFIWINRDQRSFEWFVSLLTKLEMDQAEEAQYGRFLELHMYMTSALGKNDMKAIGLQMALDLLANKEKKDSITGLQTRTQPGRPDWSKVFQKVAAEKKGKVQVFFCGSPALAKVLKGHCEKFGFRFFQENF
# Chain of NADPH oxidase 4 (Homo sapiens) (Q9NPH5 whole entry, looked up): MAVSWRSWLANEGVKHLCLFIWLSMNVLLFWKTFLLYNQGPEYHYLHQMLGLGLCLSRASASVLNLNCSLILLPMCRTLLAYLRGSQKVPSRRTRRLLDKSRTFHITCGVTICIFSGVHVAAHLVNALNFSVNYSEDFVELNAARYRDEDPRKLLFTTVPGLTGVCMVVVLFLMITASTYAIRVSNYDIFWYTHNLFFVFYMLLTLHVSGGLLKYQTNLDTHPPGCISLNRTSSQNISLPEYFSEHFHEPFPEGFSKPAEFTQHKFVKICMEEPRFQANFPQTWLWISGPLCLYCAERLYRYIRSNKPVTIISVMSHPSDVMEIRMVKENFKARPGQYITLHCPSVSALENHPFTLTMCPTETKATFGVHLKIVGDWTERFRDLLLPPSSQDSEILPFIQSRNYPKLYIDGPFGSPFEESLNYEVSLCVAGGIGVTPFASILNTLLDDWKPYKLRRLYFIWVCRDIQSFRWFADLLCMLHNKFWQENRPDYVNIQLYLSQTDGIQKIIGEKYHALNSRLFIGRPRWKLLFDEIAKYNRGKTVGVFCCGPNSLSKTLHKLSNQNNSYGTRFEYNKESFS
# Chain of NADPH oxidase 2 (Homo sapiens) (P04839 whole entry, looked up): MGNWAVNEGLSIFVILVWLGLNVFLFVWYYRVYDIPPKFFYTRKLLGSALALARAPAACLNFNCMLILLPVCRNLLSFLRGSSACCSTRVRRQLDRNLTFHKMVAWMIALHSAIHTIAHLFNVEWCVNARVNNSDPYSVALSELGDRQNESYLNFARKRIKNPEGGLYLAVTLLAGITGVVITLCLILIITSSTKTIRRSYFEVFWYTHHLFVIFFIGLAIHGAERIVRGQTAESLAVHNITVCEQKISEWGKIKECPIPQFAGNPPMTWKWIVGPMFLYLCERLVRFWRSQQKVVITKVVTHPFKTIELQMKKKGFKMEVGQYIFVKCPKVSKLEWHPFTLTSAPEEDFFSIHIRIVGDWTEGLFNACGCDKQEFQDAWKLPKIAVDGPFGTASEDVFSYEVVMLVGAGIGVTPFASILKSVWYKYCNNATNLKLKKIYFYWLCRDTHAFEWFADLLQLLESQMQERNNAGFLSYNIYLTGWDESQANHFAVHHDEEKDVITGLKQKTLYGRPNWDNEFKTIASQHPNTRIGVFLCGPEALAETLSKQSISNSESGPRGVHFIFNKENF
Compound,z-score [1],composite z-score [2],z-score [3],z-score [4],z-score [5],z-score [6],z-score [7],z-score [8],z-score [9],z-score [10],z-score [11],z-score [12],z-score [13],z-score [14],z-score [15],z-score [16],z-score [17],z-score [18],z-score [19],z-score [20]
C=CCN(Cc1ccccc1)C(=O)C1N(c2ccc(CCO)cc2)C(=O)C2C(C(=O)O)C3C=CC21O3 (stereo not given),0.458 (inactive) and 1.31 (inactive),-0.289 and -0.27,1.25 (inactive) and 1.16 (inactive),0.401 (inactive) and 0.572 (inactive),0.0406 (inactive) and -0.339 (inactive),-0.157 (inactive) and 0.382 (inactive),-0.0071 and 0.775,0.819 (inactive) and 0.498 (inactive),-1.13 (inactive) and -0.149 (inactive),0.865 and 0.168,0.14 and -0.777,0.103 and 0.408,-0.0042 and -0.474,0.298 and 1.04,-0.6 and -0.438,0.0701 and -0.213,0.543 (inactive) and 0.024 (inactive),-0.79 and 0.726,1.09 and 0.0787,-1.06 (inactive) and -0.459 (inactive)
C=CCN(CCCCC)C(=O)C(c1cccs1)N(C(=O)/C=C\C(=O)O)c1c(Cl)cccc1CO (stereo not given),-0.316 (inactive) and -0.346 (inactive),0.0005 and -1.11,-0.501 (inactive) and 0.334 (inactive),0.092 (inactive) and 0.571 (inactive),-0.0324 (inactive) and -0.0069 (inactive),0.257 (inactive) and 0.404 (inactive),-0.122 and -0.137,0.306 (inactive) and 0.277 (inactive),-0.584 (inactive) and -0.408 (inactive),0.212 and 0.29,0.307 and -0.656,0.131 and -0.101,-1.11 and -0.202,1.34 and 2.08,0.114 and -0.235,-0.0476 and -0.222,-0.706 (inactive) and 0.13 (inactive),0.1 and 0.992,0.0829 and -0.125,-0.559 (inactive) and 0.0449 (inactive)
COC(=O)C1=C2N(Cc3ccccc3)C(C)=C(C(=O)OC)[C@@H](c3ccccc3)N2C(=O)[C@](O)(C(=O)OC)C1,0.33 (inactive) and -0.579 (inactive),-0.0694 and -0.189,1.6 (inactive) and 0.553 (inactive),1.02 (inactive) and 0.676 (inactive),0.878 (inactive) and -0.159 (inactive),0.468 (inactive) and 0.318 (inactive),-0.482 and -0.524,0.258 (inactive) and 0.184 (inactive),0.64 (inactive) and 0.0139 (inactive),0.932 and 0.724,-0.104 and 1.11,0.387 and -1.41,-0.102 and 0.511,-0.397 and -0.107,-1.16 and 0.38,0.574 and 0.276,-0.0488 (inactive) and -0.394 (inactive),-0.848 and 0.573,0.127 and 0.0283,1.83 (inactive) and -0.59 (inactive)
Cc1cc2c(nc1C)CCCN2CC(C)ON=C[C@@H](C)[C@H](OCc1ccccc1)C(C)C (stereo not given in full),-0.434 (inactive),-0.0984,0.376 (inactive),-0.0677 (inactive),-0.108 (inactive),0.294 (inactive),-0.775,0.231 (inactive),-0.217 (inactive),0.00713,-0.351,-0.641,0.122,-1.24,-0.583,-0.741,-0.827 (inactive),0.708,-0.483,-0.522 (inactive)
CCOC(=O)[C@@H]1CC=C2CC1C(=O)N1CCC[C@@H]1[C@H]2O[Si](C)(C)C(C)(C)C (stereo not given in full),-1.02 (inactive) and -0.796 (inactive),-0.199 and -0.417,-0.0845 (inactive) and 0.699 (inactive),-0.474 (inactive) and 0.0056 (inactive),-0.495 (inactive) and 0.882 (inactive),-0.0374 (inactive) and 0.133 (inactive),0.308 and -0.0299,-0.0861 (inactive) and -0.161 (inactive),1.2 (inactive) and -0.116 (inactive),-1.02 and -2.48,-0.366 and -0.566,-0.0834 and 0.84,-0.45 and -1.76,-0.204 and -0.227,-1.71 and -2.37,-1.48 and 0.214,-0.649 (inactive) and 0.192 (inactive),-0.0804 and 0.132,0.144 and 0.321,0.016 (inactive) and 2.5 (inactive)
COC(=O)[C@@]1(Cc2ccccc2)[C@H]2c3cc(C(=O)N(C)C)n(Cc4ccc(C)c(F)c4F)c3C[C@H]2CN1C(=O)c1ccccc1,-1.18 (inactive) and -1.91 (inactive),0.476 and 0.712,2.54 (inactive) and 4.12 (inactive),-0.6 (inactive) and 1.2 (inactive),0.425 (inactive) and 0.306 (inactive),-1.34 (inactive) and 1.21 (inactive),1.16 and 0.782,-3.14 (inactive) and 0.452 (inactive),-4.83 (inactive) and -1.66 (inactive),-5.5 and -1.88,-3.17 and -1.66,0.42 and 0.702,-2.78 and -1.77,-3.27 and -3.16,-4.73 and -4.71,-2.92 and -1,-1.35 (inactive) and -1.29 (inactive),-0.926 and -0.872,-3 and -1.7,-3.06 (inactive) and -1.94 (inactive)
O=C(NN=C1C[C@@H](O)[C@@H](O)[C@@H]2[C@@H]3C(=O)N(Cc4ccc5c(c4)OCO5)C(=O)[C@@H]3CC[C@H]12)OCc1ccccc1,1.2 (inactive),0.126,37 (active),14.8 (active),0.833 (inactive),1.24 (inactive),-0.241,-1.32 (inactive),0.0354 (inactive),0.664,0.356,-0.263,0.339,0.172,0.102,1.3,0.415 (inactive),0.559,-1.79,-0.31 (inactive)
CCOC(=O)C[C@H]1[C@H](OC(=O)c2ccccc2-c2ccccc2)[C@@H](NC(=O)Cc2ccc(OC)cc2)c2cc(OCCCO)ccc2N1C(=O)c1ccc2ccccc2n1,2.19 (inactive) and 1.32 (inactive),-0.012 and -0.0186,3.8 (inactive) and 1.18 (inactive),0.674 (inactive) and 0.879 (inactive),0.366 (inactive) and -0.295 (inactive),0.329 (inactive) and 0.627 (inactive),0.661 and 0.0515,-0.488 (inactive) and 1.54 (inactive),0.946 (inactive) and 0.859 (inactive),0.365 and 0.0653,0.637 and 1.07,1.49 and 0.317,0.633 and 0.244,0.218 and 0.868,-0.765 and -0.644,3.65 and 1.61,0.611 (inactive) and 0.669 (inactive),0.257 and -0.354,0.82 and 0.248,1.26 (inactive) and 0.555 (inactive)
C[C@@H](ON=C1[C@H]2CCn3c(=O)n(-c4ccccc4)c(=O)n3[C@H]2[C@H](O)[C@@H]2O[C@H]12)c1cn([C@H](CO)Cc2ccccc2)nn1,0.328 (inactive),-0.049,0.508 (inactive),0.461 (inactive),0.373 (inactive),0.367 (inactive),0.164,-0.622 (inactive),-0.268 (inactive),0.259,0.158,-0.002,0.567,-0.463,-0.259,-0.998,0.31 (inactive),-0.334,-0.00977,-0.847 (inactive)
C=CCN(CCCCC)C(=O)C1N(c2ccc(CCO)cc2)C(=O)C2C(C(=O)O)C3C=CC21O3 (stereo not given),-0.202 (inactive) and 0.216 (inactive),-0.0099 and 0.0736,1.47 (inactive) and 1.68 (inactive),0.351 (inactive) and 0.438 (inactive),-0.148 (inactive) and -0.54 (inactive),0.0385 (inactive) and 0.356 (inactive),1.15 and 0.435,1.21 (inactive) and 0.745 (inactive),0.564 (inactive) and 0.124 (inactive),0.698 and 0.836,-0.0277 and -0.611,-0.0076 and 0.226,-0.97 and 0.288,0.867 and 0.199,-0.322 and -1.02,-0.587 and -1.1,-0.545 (inactive) and -0.407 (inactive),0.647 and 0.562,0.743 and 0.912,-0.792 (inactive) and -0.842 (inactive)
CC(CO)N1C(=O)[C@@H]2C3C(=O)OCCC=C[C@H]3OC23C=CCN(Cc2ccccc2)C(=O)[C@@H]13 (stereo not given in full),0.697 (inactive) and 0.925 (inactive),-0.0162 and 0.132,3.31 (inactive) and 0.464 (inactive),1.11 (inactive) and 0.0933 (inactive),1.21 (inactive) and 1.05 (inactive),0.403 (inactive) and 0.258 (inactive),-0.388 and -0.526,1.26 (inactive) and 1.71 (inactive),1.09 (inactive) and -0.409 (inactive),2.15 and 2.85,0.606 and 0.0694,0.888 and 0.458,0.237 and 0.113,0.34 and 0.311,-0.306 and -0.454,0.567 and 0.15,0.932 (inactive) and 0.902 (inactive),-0.914 and 0.0338,0.789 and 0.282,0.305 (inactive) and 0.147 (inactive)
CCOC(=O)[C@H](CC(C)C)NC(=O)CCC1CC(OC(=O)NCc2cccc3ccccc23)CC2(CCCC(COC(=O)NCc3ccccc3)O2)O1 (stereo not given in full),-0.42 (inactive),-0.393,0.56 (inactive),-0.166 (inactive),-1.33 (inactive),0.097 (inactive),-0.194,0.209 (inactive),0.0251 (inactive),0.281,0.531,-0.172,-0.435,0.184,0.0523,2.45,0.472 (inactive),0.0897,-0.717,0.586 (inactive)
